Where “and” joins values, the source holds several entries; their conditions need not be identical. Identical values can stand only once. Results filed as inconclusive are left out. Where a call stands in place of a potency, no number is given. Calls of active or inactive are those of the source. Unless noted, calls come from the whole dose curve.
Legend:
[1] = Nuclear factor erythroid 2-related factor 2/antioxidant responsive element (Nrf2/ARE) small molecule agonists: qHTS cell viability counter screen in human keratinocytes (AID 1919968; active = well fitted curve in the direction sought with a large enough effect in the repeat runs; an effect the other way counts as inactive or inconclusive; note: nearly all actives have a fitted effect of over 55% in size; note: potency is the fitted concentration of half-maximal effect)
Method in brief: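 Fluorescence read-out from CellTiter-Fluor after 1 h at 37 C. Wells held HaCaT-derived ARE-luciferase reporter cells (1,500/well) treated 23 h with DMSO-dissolved compounds. Run in the same wells as the luciferase agonist read.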

[2] = Nuclear factor erythroid 2-related factor 2/antioxidant responsive element (Nrf2/ARE) small molecule agonists: luciferase reporter gene qHTS assay in human keratinocytes (AID 1919969); note: nearly all actives have a fitted effect of over 35% in size; note: potency is the fitted concentration of half-maximal effect
[3] = biological target: Gonadotropin-releasing hormone receptor (Homo sapiens) (UniProt P30968); test: Human gonadotropin-releasing hormone receptor (GnRHR) small molecule agonists, calcium flux assay in GnRHR-HEK293 cells (AID 1920063); note: nearly all actives have a fitted effect of over 35% in size; note: potency is the fitted concentration of half-maximal effect
Chain of Gonadotropin-releasing hormone receptor (Homo sapiens) (P30968 whole entry, looked up): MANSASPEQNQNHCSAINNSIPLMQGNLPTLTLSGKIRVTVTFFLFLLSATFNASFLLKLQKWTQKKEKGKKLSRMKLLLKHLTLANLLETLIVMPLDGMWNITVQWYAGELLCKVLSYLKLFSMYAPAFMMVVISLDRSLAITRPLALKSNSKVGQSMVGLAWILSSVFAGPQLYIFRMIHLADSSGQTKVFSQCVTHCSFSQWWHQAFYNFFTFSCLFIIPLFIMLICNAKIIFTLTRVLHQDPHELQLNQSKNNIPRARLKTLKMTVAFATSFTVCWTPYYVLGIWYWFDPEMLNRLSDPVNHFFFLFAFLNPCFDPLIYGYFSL
Method in brief: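 Calcium-dye fluorescence, Ex/Em=480/540, recorded every 1 sec over 3 min after compound addition to GnRHR-HEK293 cells. Cells had been seeded 18 hours earlier and dye-loaded for 1 hour at 37 C. Fifteen concentrations, triplicates.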

[4] = biological target: KiSS-1 receptor (Homo sapiens) (UniProt Q969F8); test: Human kisspeptin (KISS1R) small molecule agonists, calcium flux assay in KISS1R-HEK293 cells (AID 1920064; active = well fitted curve in the direction sought with a large enough effect in the repeat runs; an effect the other way counts as inactive or inconclusive; note: potency is the fitted concentration of half-maximal effect)
Chain of KiSS-1 receptor (Homo sapiens) (Q969F8 whole entry, looked up): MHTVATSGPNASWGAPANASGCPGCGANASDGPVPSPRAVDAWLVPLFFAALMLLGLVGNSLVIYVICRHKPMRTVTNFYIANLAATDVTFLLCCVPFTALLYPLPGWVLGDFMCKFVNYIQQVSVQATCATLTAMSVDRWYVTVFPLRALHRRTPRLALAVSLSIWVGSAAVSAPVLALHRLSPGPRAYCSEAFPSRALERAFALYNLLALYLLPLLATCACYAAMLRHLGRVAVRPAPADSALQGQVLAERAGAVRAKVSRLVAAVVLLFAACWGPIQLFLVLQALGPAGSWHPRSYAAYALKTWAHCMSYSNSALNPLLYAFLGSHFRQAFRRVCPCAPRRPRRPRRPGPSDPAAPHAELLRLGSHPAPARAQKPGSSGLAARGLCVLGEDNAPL
Method in brief: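 Calcium flux read-out: kinetic fluorescence at Ex/Em=480/540, 1 s intervals over 3 min, after pin-tool compound addition to dye-loaded KISS1R-HEK293 cells. Fifteen concentrations, triplicates.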

[5] = G protein-coupled receptor (GPCR) small molecule agonists, calcium flux assay: HEK293 wild type cell line counter screen (AID 1920065); note: potency is the fitted concentration of half-maximal effect
Method in brief: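 Agonist mode; 18 h seeding at 37 C, 1 h dye load at 37 C; compounds pinned from DMSO, ATP as positive control; kinetic fluorescence 480/540 nm, 3 min, 1 s reads; 15 concentrations, triplicate.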

[6] = p53 small molecule agonists, cell-based qHTS assay with human liver microsomes: qHTS cell viability counter screen (AID 1963579); note: nearly all actives have a fitted effect of over 45% in size; note: potency is the fitted concentration of half-maximal effect
Method in brief: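 After the 460/530 nm beta-lactamase read, CellTiter-Glo was added to the same wells and luminescence measured after 30 min at room temperature, giving viability of p53RE-bla cells treated 16 h with compounds plus microsomes and NADPH.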

[7] = p53 small molecule agonists, cell-based qHTS assay: qHTS cell viability counter screen (AID 1963581); note: nearly all actives have a fitted effect of over 45% in size
Method in brief: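 Cytotoxicity read-out: ATP-based luminescence (CellTiter-Glo, 30 min RT) measured in the same wells as the p53 reporter assay, HCT-116 p53RE-bla cells, 16 h compound exposure at 37 C.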

[8] = biological target: 5-hydroxytryptamine receptor 2A (Homo sapiens) (UniProt P28223); test: 5-hydroxytryptamine receptor 2A (HTR2A) small molecule antagonists, cell-based qHTS assay (AID 1963586); note: nearly all actives have a fitted effect of over 45% in size
Chain of 5-hydroxytryptamine receptor 2A (Homo sapiens) (P28223 whole entry, looked up): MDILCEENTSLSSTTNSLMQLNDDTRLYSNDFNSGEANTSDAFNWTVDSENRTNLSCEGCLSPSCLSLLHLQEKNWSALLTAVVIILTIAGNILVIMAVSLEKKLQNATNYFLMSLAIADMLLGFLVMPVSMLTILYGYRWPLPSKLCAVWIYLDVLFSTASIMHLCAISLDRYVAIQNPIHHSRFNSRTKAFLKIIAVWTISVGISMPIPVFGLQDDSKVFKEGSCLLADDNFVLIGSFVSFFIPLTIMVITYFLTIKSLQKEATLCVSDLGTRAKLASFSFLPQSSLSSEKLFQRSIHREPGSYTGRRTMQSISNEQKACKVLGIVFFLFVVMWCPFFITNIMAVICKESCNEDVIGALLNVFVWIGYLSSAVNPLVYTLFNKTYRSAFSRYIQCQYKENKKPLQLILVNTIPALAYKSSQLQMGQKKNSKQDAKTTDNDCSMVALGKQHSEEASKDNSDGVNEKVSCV
Method in brief: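 CHO cells stably expressing human HTR2A were plated for 18 h at 37 C, then loaded with calcium dye for 1 h. Compounds were preincubated 5 min at room temperature before DOI (4 nM solution) was added. Kinetic fluorescence was read for 3 min.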

[9] = biological target: 5-hydroxytryptamine receptor 2A (Homo sapiens) (UniProt P28223); test: 5-hydroxytryptamine receptor 2A (HTR2A) small molecule agonists, cell-based qHTS assay (AID 1963587); note: nearly all actives have a fitted effect of over 30% in size
Method in brief: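 HTR2A-CHO cells, plated 18 h at 37 C/5% CO2, dye-loaded 1 h at 37 C; compounds in DMSO added by pin tool (agonist mode). Intracellular calcium flux read as kinetic fluorescence on FDSS over 2 min at 1 s intervals.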

[10] = biological target: Muscarinic acetylcholine receptor M1 (Homo sapiens) (UniProt P11229); test: Cholinergic receptor muscarinic 1 (CHRM1) small molecule antagonists, cell-based qHTS assay (AID 1963588); note: nearly all actives have a fitted effect of over 40% in size
Chain of Muscarinic acetylcholine receptor M1 (Homo sapiens) (P11229 whole entry, looked up): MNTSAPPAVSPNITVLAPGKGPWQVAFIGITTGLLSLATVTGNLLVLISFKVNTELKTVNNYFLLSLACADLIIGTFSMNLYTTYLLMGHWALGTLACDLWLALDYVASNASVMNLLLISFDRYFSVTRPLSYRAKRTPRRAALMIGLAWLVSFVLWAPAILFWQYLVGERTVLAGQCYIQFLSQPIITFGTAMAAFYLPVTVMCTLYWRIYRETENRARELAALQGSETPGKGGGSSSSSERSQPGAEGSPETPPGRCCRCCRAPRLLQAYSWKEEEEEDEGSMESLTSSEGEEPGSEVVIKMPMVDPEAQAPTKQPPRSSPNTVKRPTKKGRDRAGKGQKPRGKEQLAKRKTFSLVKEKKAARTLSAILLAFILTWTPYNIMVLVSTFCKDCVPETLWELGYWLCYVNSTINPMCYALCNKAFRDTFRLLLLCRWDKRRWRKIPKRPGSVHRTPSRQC
Method in brief: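 Compounds were tested at 15 concentrations in three independent runs. Dye-loaded CHRM1-CHO cells were exposed 5 min at room temperature before stimulation by acetylcholine added at 50nM. Intracellular calcium was read kinetically on FDSS for 3 min.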

[11] = biological target: Muscarinic acetylcholine receptor M1 (Homo sapiens) (UniProt P11229); test: Cholinergic receptor muscarinic 1 (CHRM1) small molecule agonists, cell-based qHTS assay (AID 1963589); note: nearly all actives have a fitted effect of over 35% in size
Method in brief: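 Calcium flux read-out: kinetic fluorescence at 1 sec intervals after pin-tool compound addition to dye-loaded CHRM1-CHO cells (human M1). Agonist mode; 15 concentrations tested in triplicate independent runs.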

[12] = cAMP Responsive Elements (CRE) small molecule agonists, cell-based qHTS assay (AID 1963590)
Method in brief: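 Beta-lactamase reporter readout: LiveBLAzer B/G FRET substrate, 2 h at room temperature, added after 3 h compound treatment of CRE-bla HEK 293T cells at 37 C/5% CO2.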

[13] = cAMP Responsive Elements (CRE) small molecule antagonists, cell-based qHTS assay (AID 1963591; active = well fitted inhibition curve with a large enough effect in the signal ratio in the repeat runs, not every such curve was filed as active; the % refers to the signal ratio)
Method in brief: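 HEK293T CRE-bla; 18 h preincubation; compound pin-transfer; NKH477 0.25 uM final, 3 h, 37 C; LiveBLAzer FRET substrate 2 h RT.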

[14] = biological target: Beta-2 adrenergic receptor (Homo sapiens) (UniProt P07550); test: Adrenergic beta2 receptor (ADRB2) small molecule antagonists, cell-based qHTS assay (AID 1963592); note: series mostly up to about 92 µM; nearly all actives have a fitted effect of over 50% in size
Chain of Beta-2 adrenergic receptor (Homo sapiens) (P07550 whole entry, looked up): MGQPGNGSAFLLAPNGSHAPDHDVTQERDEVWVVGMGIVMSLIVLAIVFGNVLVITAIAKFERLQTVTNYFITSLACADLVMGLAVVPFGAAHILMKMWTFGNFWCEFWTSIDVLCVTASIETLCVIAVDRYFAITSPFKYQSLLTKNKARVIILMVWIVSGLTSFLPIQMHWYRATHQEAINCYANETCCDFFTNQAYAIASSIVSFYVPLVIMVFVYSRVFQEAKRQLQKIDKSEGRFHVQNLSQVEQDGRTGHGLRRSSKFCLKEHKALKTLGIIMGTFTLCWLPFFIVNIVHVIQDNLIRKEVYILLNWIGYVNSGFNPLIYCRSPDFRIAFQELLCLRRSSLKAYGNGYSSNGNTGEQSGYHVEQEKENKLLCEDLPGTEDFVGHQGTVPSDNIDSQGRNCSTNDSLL
Method in brief: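 Assay format: CHO-ADRB2 cells, 18-20hr seeding at 37C/5% CO2, then compound plus 1nM isoproterenol agonist mix for 0.5hr RT. Homogeneous time-resolved fluorescence cAMP detection after 1hr, expressed as 665/615 nm ratio.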

[15] = biological target: D(2) dopamine receptor (Homo sapiens) (UniProt P14416); test: Dopamine D2 receptor (DRD2) small molecule agonists, cell-based qHTS assay (AID 1963594); note: nearly all actives have a fitted effect of over 35% in size
Chain of D(2) dopamine receptor (Homo sapiens) (P14416 whole entry, looked up): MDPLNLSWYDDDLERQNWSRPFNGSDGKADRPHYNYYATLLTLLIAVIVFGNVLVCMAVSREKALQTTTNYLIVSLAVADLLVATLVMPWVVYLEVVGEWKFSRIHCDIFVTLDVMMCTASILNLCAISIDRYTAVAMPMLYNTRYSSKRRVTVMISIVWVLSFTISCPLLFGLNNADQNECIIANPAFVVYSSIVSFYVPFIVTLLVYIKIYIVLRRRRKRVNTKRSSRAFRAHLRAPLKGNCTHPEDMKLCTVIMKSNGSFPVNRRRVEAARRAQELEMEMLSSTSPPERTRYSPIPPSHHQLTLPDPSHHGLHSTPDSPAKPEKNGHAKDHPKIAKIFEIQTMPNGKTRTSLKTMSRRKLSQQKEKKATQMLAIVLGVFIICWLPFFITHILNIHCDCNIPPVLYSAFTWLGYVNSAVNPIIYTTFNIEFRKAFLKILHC
Method in brief: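 HEK293 cells stably expressing DRD2 were cultured 24 h at 37 C, then given Ro20-1724 (0.1 mM final) and compounds for 10 min at room temperature. NKH477 (200nM) was then added for 30 min. cAMP was read by HTRF.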

[16] = biological target: D(2) dopamine receptor (Homo sapiens) (UniProt P14416); test: Dopamine D2 receptor (DRD2) small molecule antagonists, cell-based qHTS assay (AID 1963595; active = well fitted inhibition curve with a large enough effect in the signal ratio in the repeat runs, with a control signal flat; the % refers to the signal ratio)
Method in brief: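 DRD2-HEK293; 0.1 mM Ro20-1724; cpd 10 min RT; NKH477 200 nM + quinpirole 12 nM, 30 min RT; HTRF cAMP (cAMP-d2/anti-cAMP cryptate), 665/620 nm ratio after 1 h.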

[17] = p53 small molecule agonists, cell-based qHTS assay with rat liver microsomes: qHTS cell viability counter screen (AID 1963580); note: nearly all actives have a fitted effect of over 45% in size; note: potency is the fitted concentration of half-maximal effect
Method in brief: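 Luminescent ATP readout (CellTiter-Glo, 30 min at room temperature) reports viability of p53RE-bla HCT-116 cells after 16 h at 37 C with test compounds under metabolic activation by rat liver microsomes and NADPH at 0.5 mg/mL final each.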

[18] = biological target: Beta-2 adrenergic receptor (Homo sapiens) (UniProt P07550); test: Adrenergic beta2 receptor (ADRB2) small molecule agonists, cell-based qHTS assay (AID 1963593);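 note: CHO cells stably overexpressing human ADRB2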
Method in brief: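 CHO cells stably over-expressing ADRB2 were plated overnight at 37C, then dosed with compounds plus a stimulation mix containing 100uM IBMX and 25uM Ro-20-1724 for 0.5hr at room temperature. cAMP was measured by HTRF competition, 1hr.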

[19] = p53 small molecule agonists, cell-based qHTS assay with rat liver microsomes (AID 1963578)
Method in brief: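 Metabolic activation is supplied by rat liver microsomes with NADPH (each 0.5 mg/mL final). p53RE-bla cells incubate with compound 16 h at 37 C; reporter activity is measured by LiveBLAzer fluorescence.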

[20] = p53 small molecule agonists, cell-based qHTS assay (AID 1963582; active = well fitted activation curve with a large enough effect in the signal ratio in the repeat runs, not every such curve was filed as active; the % refers to the signal ratio)
Method in brief: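 Fluorescence intensity read-out of a beta-lactamase reporter under a p53 response element. Cells were exposed to DMSO-dissolved compounds for 16 h at 37 C, then developed with FRET substrate for 2 h at RT.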

SMILES	Potency [1]	Potency [2]	Potency [3]	Potency [4]	Potency [5]	Potency [6]	Potency [7]	Potency [8]	Potency [9]	Potency [10]	Potency [11]	Potency [12]	Potency [13]	Potency [14]	Potency [15]	Potency [16]	Potency [17]	Potency [18]	Potency [19]	Potency [20]
CCCCOCCOCCOC(=O)CCCCC(=O)OCCOCCOCCCC	inactive	inactive	inactive	inactive	inactive	inactive	inactive	inactive	inactive	inactive	inactive	inactive	inactive	inactive	inactive	inactive				
C[N+](C)(C)CCO	inactive	inactive	inactive	inactive	inactive	inactive	inactive					inactive	inactive	inactive	inactive	inactive	inactive	inactive		
CN(C)C(=O)Oc1ccc[n+](C)c1	inactive	inactive	inactive	inactive	inactive	inactive		inactive	inactive	inactive	inactive	inactive	inactive	inactive	inactive		inactive			
COc1cc(C=O)ccc1OC(=O)C(C)C	inactive	inactive	inactive	inactive		inactive	inactive	inactive	inactive	inactive	inactive	inactive	inactive	inactive	inactive	inactive	inactive	inactive	inactive	inactive
COS(C)(=O)=O	inactive	inactive	inactive	inactive	inactive	inactive	inactive					inactive	inactive	inactive	inactive	inactive	inactive	inactive		
O=C(NCC1CCCCN1)c1cc(OCC(F)(F)F)ccc1OCC(F)(F)F (stereo not given)	inactive	inactive	inactive	inactive	inactive		inactive	inactive	inactive	inactive		inactive	inactive	inactive	inactive	inactive				inactive
O=C1OC2(c3ccc(O)cc3Oc3cc(O)ccc32)c2ccccc21	9.44 µM (active)	inactive	389 nM (active) and 1.9 µM (active)	550 nM (active) and 2.39 µM (active)	1.74 µM (active) and 3.38 µM (active)		inactive							inactive	inactive	inactive	inactive	inactive		
CN(C)/N=N/c1nc[nH]c1C(N)=O	inactive	inactive	inactive	inactive	inactive	inactive	inactive					inactive		inactive	inactive	inactive	inactive	inactive		
OC[C@H]1O[C@@](CO)(O[C@H]2O[C@H](CO)[C@@H](O)[C@H](O)[C@H]2O)[C@@H](O)[C@@H]1O	inactive	inactive	inactive	inactive	inactive	inactive	inactive	inactive	inactive	inactive	inactive		inactive	inactive	inactive	inactive				
O=C(O)/C=C/C(=O)O	inactive	inactive	inactive	inactive	inactive			inactive	inactive	inactive	inactive	inactive	inactive	inactive	inactive	inactive				
Cc1cc(O)cc(C)c1Cl	inactive	inactive	inactive	inactive	inactive		inactive						inactive	inactive	inactive		inactive			
Cc1ccc(C2OC[C@@H]3OC(c4ccc(C)cc4)O[C@H]([C@H](O)CO)[C@@H]3O2)cc1 (stereo not given in full)	inactive	inactive	inactive	inactive		inactive	inactive	inactive	inactive	inactive	inactive	inactive	inactive	inactive	inactive	inactive	inactive	inactive	inactive	inactive
CCCCC(CC)COP(=O)(O)OCC(CC)CCCC (stereo not given)	54.6 µM (active) and 54.5 µM (active)	inactive	inactive	inactive	inactive	36.4 µM (active) and 20.4 µM (active)			inactive		inactive		inactive		inactive	inactive	28.9 µM (active)			
O=C1Nc2ccccc2C1(c1ccc(O)cc1)c1ccc(O)cc1	inactive	386 nM (active) and 841 nM (active)	inactive	inactive	inactive	inactive		inactive	inactive	inactive	inactive	inactive	inactive	inactive	inactive	inactive	inactive			
CC(=O)OC/C=C(\C)CC/C=C(\C)CCC=C(C)C	inactive	inactive	inactive	inactive	inactive	inactive		inactive	inactive	inactive	inactive	inactive	inactive	inactive	inactive	inactive	inactive	inactive		

Source: PubChem BioAssay (Tox21)
